Results reported in PubChem BioAssay AID1159580 (chemical genetic matrix, 2015).
Values joined by “and” are separate entries in the source; they are usually repeats but may differ in a detail not shown here. Equal entries are not always repeated. About 2,000 (36%) of roughly 5,500 compounds were called active. Another 18% or so got no clear call; they are omitted. Rule as the data show it: active = normalized growth mostly below about 0.91 (no sharp cut-off); inconclusive = no clear call, values can overlap the other calls; inactive = mostly above about 0.92. Some of the results follow.

Assay: chemical genetic growth profiling, strain panel (AID 1159580);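 also: tested at 20 µM; growth read once vehicle control cultures reached saturation at 30 °C; 1 = growth at the plate median or of vehicle wells; lower values mean less growth of the strain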
Conditions: S. cerevisiae deletion strains, growth OD

Measured: normalized growth

Nc1ccn(C2O[C@H](CO)[C@@H](O)[C@@H]2O)c(=O)n1 (stereo partly drawn)
inactive: locus YAL021C, strain ccr4, active compounds read low 0.997 | locus YAL026C, strain drs2, active compounds read low 0.974 | locus YAL030W, strain snc1, active compounds read low 0.999 | locus YBL061C, strain skt5, active compounds read low 1.01 | locus YBR009C, strain hhf1, active compounds read low 0.972 | locus YBR021W, strain FUR4, active compounds read low 1.02 | locus YBR023C, strain chs3, active compounds read low 1.02 | locus YBR171W, strain sec66, active compounds read low 0.994 | locus YBR229C, strain ROT2, active compounds read low 1.01 | locus YBR231C, strain swc5, active compounds read low 0.999 | locus YBR279W, strain paf1, active compounds read low 0.998 | locus YCL011C, strain gbp2, active compounds read low 1 | locus YCL016C, strain dcc1, active compounds read low 1.05 | locus YCL029C, strain bik1, active compounds read low 1 | locus YCL061C, strain MRC1, active compounds read low 1.01 | locus YCL069W, strain vba3, active compounds read low 0.979 | locus YCR088W, strain abp1, active compounds read low 0.986 | locus YDL005C, strain med2, active compounds read low 0.989 | locus YDL035C, strain GPR1, active compounds read low 1.03 | locus YDL040C, strain nat1, active compounds read low 0.984 | locus YDL074C, strain BRE1, active compounds read low 1.01 | locus YDL101C, strain DUN1, active compounds read low 1 | locus YDL185W, strain tfp1, active compounds read low 0.991 | locus YDL192W, strain arf1, active compounds read low 0.998 | locus YDR001C, strain nth1, active compounds read low 0.989 | locus YDR069C, strain doa4, active compounds read low 0.984 | locus YDR101C, strain arx1, active compounds read low 1.02 | locus YDR137W, strain rgp1, active compounds read low 1.01 | locus YDR159W, strain sac3, active compounds read low 0.961 | locus YDR162C, strain NBP2, active compounds read low 1.02 | locus YDR195W, strain ref2 0.997 | locus YDR297W, strain sur2, active compounds read low 0.986 | locus YDR318W, strain mcm21, active compounds read low 1 | locus YDR334W, strain swr1, active compounds read low 0.987 | locus YDR335W, strain msn5, active compounds read low 0.997 | locus YDR388W, active compounds read low 0.994 | locus YDR392W, strain spt3, active compounds read low 0.943 | locus YDR502C, strain sam2, active compounds read low 1.02 | locus YEL003W, strain gim4, active compounds read low 0.973 | locus YEL037C, strain rad23, active compounds read low 0.973 | locus YEL061C, strain CIN8 (second series), active compounds read low 0.976 | locus YEL061C, strain CIN8, active compounds read low 1.01 | locus YER015W, strain faa2, active compounds read low 1.01 | locus YER016W, strain bim1, active compounds read low 1.01 | locus YER110C, active compounds read low 1 | locus YER111C, strain swi4, active compounds read low 0.987 | locus YER155C, strain BEM2 (second series), active compounds read low 0.969 | locus YER155C, strain BEM2, active compounds read low 1.01 | locus YER167W, strain BCK2, active compounds read low 1.01 | locus YFR010W, strain ubp6, active compounds read low 0.976 | locus YGL078C, strain dbp3, active compounds read low 0.995 | locus YGL086W, strain mad1, active compounds read low 1 | locus YGL167C, strain pmr1, active compounds read low 1.01 | locus YGL173C, strain kem1, active compounds read low 1 | locus YGL227W, strain vid30, active compounds read low 0.995 | locus YGL240W, strain doc1, active compounds read low 1 | locus YGL248W, strain PDE1, active compounds read low 0.987 | locus YGL253W, strain hxk2, active compounds read low 1 | locus YGR135W, strain pre9, active compounds read low 0.983 | locus YGR252W, strain gcn5, active compounds read low 1 | locus YHR013C, strain ard1, active compounds read low 1.02 | locus YHR027C, strain rpn1, active compounds read low 0.996 | locus YHR030C, strain SLT2, active compounds read low 1.01 and 1.02 | locus YHR079C, strain IRE1 (second series), active compounds read low 0.996 | locus YHR079C, strain IRE1, active compounds read low 1.02 | locus YHR094C, strain hxt1, active compounds read low 0.996 | locus YHR129C, strain ARP1, active compounds read low 1.01 | locus YHR142W, strain chs7, active compounds read low 1.01 | locus YHR200W, strain rpn10, active compounds read low 1 | locus YIL066C, strain RNR3, active compounds read low 1.01 | locus YIL073C, strain SPO22, active compounds read low 1.01 | locus YIL125W, strain kgd1, active compounds read low 0.997 | locus YIR030C, strain dcg1, active compounds read low 1.01 | locus YJL092W, strain hpr5, active compounds read low 0.985 | locus YJL095W, strain BCK1 (second series), active compounds read low 1 | locus YJL095W, strain BCK1, active compounds read low 0.977 and 1.01 | locus YJL115W, strain asf1, active compounds read low 0.978 | locus YJL129C, strain trk1, active compounds read low 1.01 | locus YJL134W, strain LCB3, active compounds read low 1 | locus YJL154C, strain vps35, active compounds read low 0.981 | locus YJL164C, strain tpk1, active compounds read low 0.989 | locus YJL166W, strain qcr8, active compounds read low 1.02 | locus YJL168C, strain set2, active compounds read low 1 | locus YJL187C, strain SWE1 (second series), active compounds read low 0.997 | locus YJL187C, strain SWE1, active compounds read low 0.994 | locus YJR043C, strain POL32, active compounds read low 1.03 | locus YJR066W, strain TOR1, active compounds read low 0.99 | locus YJR075W, strain HOC1, active compounds read low 1.01
